LT uptake inh: anthrax lethal toxin internalization inhibition. 70,000 tested, 0.67% active. Cells, anthrax lethal toxin internalization, FRET ratio (460/530). Potency, µM (doses to about 40 µM), hits mostly inhibitors; further: nearly all actives have a fitted effect of over 50% in size
AmpC det inh: blocks E. coli AmpC beta-lactamase in presence of detergent; P00811; purified AmpC, nitrocefin hydrolysis with detergent; Potency, µM (series often up to 28.7 µM); 71,000 tested, 0.09% active; AID 584; active means well fitted curve in the direction sought with a large enough effect; inconclusive means small, poorly fitted or top-dose-only effect
Target sequence (P00811 whole entry, looked up): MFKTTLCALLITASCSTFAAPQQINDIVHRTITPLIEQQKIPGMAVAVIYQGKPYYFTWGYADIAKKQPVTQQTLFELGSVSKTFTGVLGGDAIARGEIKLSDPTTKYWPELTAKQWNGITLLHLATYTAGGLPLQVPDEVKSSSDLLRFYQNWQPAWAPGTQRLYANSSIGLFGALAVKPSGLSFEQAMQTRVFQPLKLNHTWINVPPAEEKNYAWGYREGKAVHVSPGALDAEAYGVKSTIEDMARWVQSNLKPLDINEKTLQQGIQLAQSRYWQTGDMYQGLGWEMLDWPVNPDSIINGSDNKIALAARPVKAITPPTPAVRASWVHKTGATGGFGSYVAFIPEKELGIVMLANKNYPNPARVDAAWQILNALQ
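E. coli AmpC (5.3 nM) in 20 mM phosphate pH 7.0 with 0.01% Triton X-100, preincubated 15 min RT with compound; nitrocefin (2 uL of 800 uM stock) hydrolysis followed by 480 nm absorbance every 20 s over 4 min.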
AmpC nodet inh: inhibitors of E. coli AmpC beta-lactamase without detergent | Potency, µM (top dose mostly 28.7 µM) | P00811 | AmpC nitrocefin hydrolysis, absorbance 480 nm, no detergent | 71,000 tested, 1.8% active
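AmpC, 20 mM phosphate pH 7.0; 15 min cpd preinc, RT; start with nitrocefin (800 uM stock); A480 kinetic read, 20 s intervals, 4 min. No-enzyme wells = negative control.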
SmPrx2 inh: Schistosoma mansoni Prx2 inhibition. Potency, µM. S. mansoni Prx2 activity coupled to TGR/GSH (TGR is thioredoxin glutathione reductase), NADPH fluorescence loss, qHTS. 65,000 tested, 0.07% active
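Activity is read as the drop in NADPH fluorescence (365/450 nm), recorded every 30 sec for 8 min after H2O2 addition. Prx2 is coupled to TGR-driven NADPH oxidation through glutathione, in phosphate buffer pH 7.4.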
Numbers stand for hits; ! = a repeat was not active; [ ] = another dose, or the depositor's remark. In the library only some 2.6% were active in any assay of this set; here they are far more common. Unless noted, the call rests on the fitted dose curve.

Results for COc1ccc(NC(=O)N2CC3(CCN(S(=O)(=O)c4ccccc4)CC3)C2)cc1 ?
LT uptake inh: inactive; AmpC det inh: inactive; AmpC nodet inh: inactive; SmPrx2 inh: inactive

Results for N#CC1=C(N)SC(N)=C(C#N)C1c1cccc(Oc2ccccc2)c1 ?
LT uptake inh: inconclusive; AmpC det inh: inactive; AmpC nodet inh: 7.9µM

Results for COc1ccc2[nH]cc(CCNc3ncncc3-c3ccccc3C)c2c1 ?
LT uptake inh: 10µM; AmpC det inh: inactive; AmpC nodet inh: inactive; SmPrx2 inh: inactive

What do the screens show for `CC(C)CC(=O)C[C@H](O)C(Cl)(Cl)Cl`?
LT uptake inh: inactive[8 µM]; AmpC det inh: inactive[5.75 µM]; AmpC nodet inh: inactive[5.75 µM]; SmPrx2 inh: inactive

How did Cc1cc(C(=O)CN2CC(C)OC(C)C2)c(C)n1-c1ccccc1 (stereo not drawn) do in these assays?
LT uptake inh: inactive; AmpC det inh: inactive; AmpC nodet inh: 3.98µM[single pt active]; SmPrx2 inh: inactive

How did CC1(C)S[C@@H]2[C@H](NC(=O)[C@@H](N)c3ccccc3)C(=O)N2[C@H]1C(=O)O[C@H]1OC(=O)c2ccccc21 do in these assays?
LT uptake inh: inactive[3.58 µM]; AmpC det inh: inconclusive; AmpC nodet inh: 0.04µM; SmPrx2 inh: inactive

What do the screens show for `COc1cccc(NC(=O)CSc2nc(N)cc(N)n2)c1`?
LT uptake inh: inactive; AmpC det inh: inactive; AmpC nodet inh: inactive; SmPrx2 inh: inactive

What do the screens show for `CN(C)CCNc1oc(-c2ccccc2F)nc1C#N`?
LT uptake inh: inactive; AmpC det inh: inactive; AmpC nodet inh: 4µM[single pt active]; SmPrx2 inh: inactive

Results for O=C(O)CC1Sc2ccccc2NC1=O (stereo not drawn) ?
LT uptake inh: inactive; AmpC det inh: inactive; AmpC nodet inh: inactive; SmPrx2 inh: inactive

What do the screens show for `COc1ccc(CNc2nc(-c3ccccc3OC)nc3ccccc23)c(OC)c1`?
LT uptake inh: inconclusive; AmpC det inh: inactive; AmpC nodet inh: inactive; SmPrx2 inh: inactive

How did CCNc1ncc2nc(-c3ccc(Cl)cc3)c(=O)n(CCC#N)c2n1 do in these assays?
LT uptake inh: inconclusive; AmpC det inh: inactive; AmpC nodet inh: inactive; SmPrx2 inh: inactive

Results for C=CCN1CC[C@]23c4c5ccc(O)c4O[C@@H]2/C(=N/NC(=O)c2ccccc2)CC[C@@]3(O)[C@H]1C5 ?
LT uptake inh: inconclusive; AmpC det inh: inactive; AmpC nodet inh: inactive; SmPrx2 inh: inactive

What do the screens show for `C/C(=C\COc1cc(=O)[nH]c2ccccc12)CC[C@@H](O)C(C)(C)O`?
LT uptake inh: inconclusive; AmpC det inh: inactive; AmpC nodet inh: inactive; SmPrx2 inh: inactive

How did Clc1cc(Cl)c(-c2cc(Cl)c(Cl)cc2Cl)cc1Cl do in these assays?
LT uptake inh: 3.16µM; AmpC det inh: inactive; AmpC nodet inh: inactive

How did CC(C)Cc1nnc(NS(=O)(=O)c2ccc(Cl)cc2)s1 do in these assays?
LT uptake inh: inactive; AmpC det inh: inactive; AmpC nodet inh: 4µM[single pt active]; SmPrx2 inh: inactive

What do the screens show for `O=C(O)c1ccc(NS(=O)(=O)Cc2ccccc2)cc1`?
LT uptake inh: inactive[8 µM]; AmpC det inh: inactive[5.75 µM]; AmpC nodet inh: inactive[5.75 µM]; SmPrx2 inh: inactive

What do the screens show for `CCCCC(=O)Nc1cc(N(C)C)nc2ccccc12`?
LT uptake inh: inactive; AmpC det inh: inactive; AmpC nodet inh: inactive; SmPrx2 inh: inactive

How did O=C(Nc1nnc(COc2ccccc2)s1)c1ccco1 do in these assays?
LT uptake inh: inactive; AmpC det inh: inactive; AmpC nodet inh: inactive; SmPrx2 inh: inactive

How did COc1ccccc1-c1nnc(SCC(=O)NCc2c(C)c(Cl)cc(C(C)C)c2O)o1 do in these assays?
LT uptake inh: 10µM; AmpC det inh: inactive; AmpC nodet inh: inactive; SmPrx2 inh: inactive

What do the screens show for `CCCCN(CC)CCCNC(=O)c1cc2cc3ccc(OC)cc3nc2o1`?
LT uptake inh: 12.6µM; AmpC det inh: inactive; AmpC nodet inh: inactive; SmPrx2 inh: inactive

Results for Cc1cc(C)c(/C=C2/C(=O)Nc3ccccc32)[nH]1 ?
LT uptake inh: inactive; AmpC det inh: inactive; AmpC nodet inh: inactive; SmPrx2 inh: inactive

Results for COc1cccc(Cn2nnc(C(=O)Nc3cc(Cl)ccc3OC)c2N)c1 ?
LT uptake inh: inconclusive; AmpC det inh: inactive; AmpC nodet inh: inactive; SmPrx2 inh: inactive

How did N=C(N)SCc1ccc(Cl)c2ccccc12 (tested in a mixture with another compound) do in these assays?
LT uptake inh: inconclusive; AmpC det inh: inactive[5.75 µM]; AmpC nodet inh: inactive[5.75 µM]; SmPrx2 inh: inactive

What do the screens show for `CNc1nc(-c2ccccc2C)nc2ccccc12`?
LT uptake inh: inactive; AmpC det inh: inactive; AmpC nodet inh: inactive

How did CC1CCC2C(=O)N3C(CCC(C)C3c3ccc(-c4ccco4)cc3)C(=O)N2C1c1ccc(-c2ccco2)cc1 (stereo not drawn) do in these assays?
LT uptake inh: inactive[8 µM]

Results for CC(C)Cc1cc(C(=O)Nc2c(F)cc(F)cc2Br)no1 ?
LT uptake inh: inactive; AmpC det inh: inactive; AmpC nodet inh: 3.98µM[single pt active]; SmPrx2 inh: inactive

What do the screens show for `Cc1c2ccncc2c(C)c2c1[nH]c1ccccc12`?
LT uptake inh: 5.01µM; AmpC det inh: inactive; AmpC nodet inh: inactive; SmPrx2 inh: inactive

Results for O=C(CN(C1CC1)S(=O)(=O)c1ccc(S(=O)(=O)NC2CCCCC2)cc1)Nc1ccccc1 ?
LT uptake inh: 10µM; AmpC det inh: inactive; AmpC nodet inh: inactive; SmPrx2 inh: inactive

How did CC(C)(C)NC(=O)C(Cc1ccccc1)NS(=O)(=O)c1ccc2c(c1)CCC(=O)N2 (stereo not drawn) do in these assays?
LT uptake inh: inactive; AmpC det inh: inactive; AmpC nodet inh: inactive; SmPrx2 inh: inactive

How did Cc1ccc(CCNC(=O)CCNS(=O)(=O)c2ccc3c(c2)c(=O)n(C)c(=O)n3C)cc1 do in these assays?
LT uptake inh: inactive; AmpC det inh: inactive; AmpC nodet inh: inactive; SmPrx2 inh: inactive

Results for CCN(CC)C(=O)N[C@@H]1C=C2c3cccc4[nH]cc(c34)C[C@@H]2N(C)C1 ?
LT uptake inh: inactive; AmpC det inh: inactive; AmpC nodet inh: inactive; SmPrx2 inh: inactive

What do the screens show for `CCn1c2ccccc2c2nnc(SCc3ccccc3)nc21`?
LT uptake inh: inconclusive; AmpC det inh: inactive; AmpC nodet inh: 3.98µM[single pt active]; SmPrx2 inh: inactive

How did COc1cccc(C2CC(c3ccccc3C)n3nc(N)nc3N2)c1 (stereo not drawn) do in these assays?
LT uptake inh: inactive; AmpC det inh: inactive; AmpC nodet inh: 3.98µM[single pt active]; SmPrx2 inh: inactive

How did CSc1nc(-c2ccco2)nn1C(=O)c1ccco1 do in these assays?
LT uptake inh: inactive; AmpC det inh: inactive; AmpC nodet inh: 2.5µM[single pt active]; SmPrx2 inh: inactive

Results for CCOC(=O)N1CCC(NC(=O)CN2C(=O)CCSc3ccccc32)CC1 ?
LT uptake inh: inactive; AmpC det inh: inactive; AmpC nodet inh: 4µM[single pt active]; SmPrx2 inh: inactive

How did CCCN(CCC)CCNC(=O)c1cc2c(=O)n(C)c3ccccc3c2n1C do in these assays?
LT uptake inh: 3.98µM; AmpC det inh: inactive; AmpC nodet inh: inactive; SmPrx2 inh: inactive

How did Cc1ccc2oc(=O)c3cc(C(=O)N4CCN(c5ncccn5)CC4)sc3c2c1 do in these assays?
LT uptake inh: inactive; AmpC det inh: inactive; AmpC nodet inh: 3.98µM[single pt active]; SmPrx2 inh: inactive

Results for N#Cc1nc(-c2ccccc2F)oc1NCc1cccc2c1OCO2 ?
LT uptake inh: inactive; AmpC det inh: inactive; AmpC nodet inh: inactive; SmPrx2 inh: inactive

What do the screens show for `COc1ccccc1S(=O)(=O)Cc1ccc(C(=O)N2CCOCC2)o1`?
LT uptake inh: inactive; AmpC det inh: inactive; AmpC nodet inh: 3.2µM[single pt active]; SmPrx2 inh: inactive

Screens from PubChem.
